This is an account of results in ChEMBL document CHEMBL1961873, “Compounds: GSK PKIS; Assays: Nanosyn kinase panel” (2012).

Structures are written as SMILES.

Test [1] concerns the target T1, Inhibitor of nuclear factor kappa-B kinase subunit epsilon (Homo sapiens) (UniProt Q14164).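 Also: reported values are averaged percent inhibition figures against human IKKε.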
T1 sequence (whole entry): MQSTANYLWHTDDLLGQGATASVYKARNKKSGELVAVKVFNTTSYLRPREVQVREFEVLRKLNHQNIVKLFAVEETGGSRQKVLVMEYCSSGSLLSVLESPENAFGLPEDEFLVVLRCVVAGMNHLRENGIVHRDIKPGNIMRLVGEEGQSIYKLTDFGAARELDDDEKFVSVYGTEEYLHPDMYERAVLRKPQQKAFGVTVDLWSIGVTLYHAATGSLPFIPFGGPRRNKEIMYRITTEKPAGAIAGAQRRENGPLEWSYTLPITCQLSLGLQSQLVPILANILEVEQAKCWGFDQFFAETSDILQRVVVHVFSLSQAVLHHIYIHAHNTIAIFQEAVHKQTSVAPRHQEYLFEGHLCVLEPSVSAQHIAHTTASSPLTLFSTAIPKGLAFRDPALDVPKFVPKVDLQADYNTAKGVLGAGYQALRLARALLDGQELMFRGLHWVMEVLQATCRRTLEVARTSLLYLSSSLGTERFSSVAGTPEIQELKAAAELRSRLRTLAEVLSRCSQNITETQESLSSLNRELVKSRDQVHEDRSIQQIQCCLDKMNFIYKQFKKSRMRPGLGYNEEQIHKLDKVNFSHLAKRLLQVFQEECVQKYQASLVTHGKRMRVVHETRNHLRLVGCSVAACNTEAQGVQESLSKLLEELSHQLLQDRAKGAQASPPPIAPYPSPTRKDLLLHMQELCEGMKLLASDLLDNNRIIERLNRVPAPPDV
As to conditions: at 1 µM.

Test [2] has as its target T2, Serine/threonine-protein kinase Nek1 (Homo sapiens) (UniProt Q96PY6).
T2 sequence (whole entry): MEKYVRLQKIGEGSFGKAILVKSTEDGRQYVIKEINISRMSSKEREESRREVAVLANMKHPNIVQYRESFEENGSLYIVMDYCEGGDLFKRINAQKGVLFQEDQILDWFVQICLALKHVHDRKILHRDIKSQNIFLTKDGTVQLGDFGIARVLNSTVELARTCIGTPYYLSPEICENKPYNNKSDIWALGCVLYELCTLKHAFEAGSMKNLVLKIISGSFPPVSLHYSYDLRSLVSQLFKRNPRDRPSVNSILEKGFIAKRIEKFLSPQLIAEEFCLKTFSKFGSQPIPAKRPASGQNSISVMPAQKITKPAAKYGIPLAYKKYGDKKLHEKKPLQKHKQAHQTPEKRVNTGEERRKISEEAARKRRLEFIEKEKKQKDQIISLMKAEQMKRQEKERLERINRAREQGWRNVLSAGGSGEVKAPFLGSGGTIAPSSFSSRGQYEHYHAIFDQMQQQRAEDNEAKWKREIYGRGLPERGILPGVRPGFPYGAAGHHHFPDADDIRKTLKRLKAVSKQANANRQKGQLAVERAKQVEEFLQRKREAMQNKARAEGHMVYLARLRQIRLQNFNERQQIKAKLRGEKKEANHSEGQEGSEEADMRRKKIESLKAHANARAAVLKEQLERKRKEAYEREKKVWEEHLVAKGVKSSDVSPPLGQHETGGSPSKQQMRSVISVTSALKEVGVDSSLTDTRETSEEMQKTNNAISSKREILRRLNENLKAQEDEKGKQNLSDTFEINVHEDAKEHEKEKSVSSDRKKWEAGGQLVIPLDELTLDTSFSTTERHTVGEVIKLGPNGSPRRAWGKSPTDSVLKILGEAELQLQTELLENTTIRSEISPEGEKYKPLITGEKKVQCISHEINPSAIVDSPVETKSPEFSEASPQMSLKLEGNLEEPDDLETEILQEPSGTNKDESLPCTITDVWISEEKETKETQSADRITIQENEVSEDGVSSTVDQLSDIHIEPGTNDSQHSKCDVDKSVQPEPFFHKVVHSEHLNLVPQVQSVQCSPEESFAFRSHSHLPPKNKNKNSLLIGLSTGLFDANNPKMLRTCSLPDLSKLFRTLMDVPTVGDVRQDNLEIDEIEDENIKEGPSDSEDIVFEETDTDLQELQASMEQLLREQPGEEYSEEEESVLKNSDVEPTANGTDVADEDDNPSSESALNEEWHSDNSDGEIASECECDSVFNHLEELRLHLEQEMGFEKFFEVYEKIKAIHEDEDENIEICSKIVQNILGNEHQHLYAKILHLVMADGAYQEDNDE
As to conditions: at 0.1 µM.

Test [3] concerns the target T2, Serine/threonine-protein kinase Nek1 (Homo sapiens). Conditions: at 1 µM.
The target of test [4] is T3, Serine/threonine-protein kinase Nek2 (Homo sapiens) (UniProt P51955).
T3 sequence (whole entry): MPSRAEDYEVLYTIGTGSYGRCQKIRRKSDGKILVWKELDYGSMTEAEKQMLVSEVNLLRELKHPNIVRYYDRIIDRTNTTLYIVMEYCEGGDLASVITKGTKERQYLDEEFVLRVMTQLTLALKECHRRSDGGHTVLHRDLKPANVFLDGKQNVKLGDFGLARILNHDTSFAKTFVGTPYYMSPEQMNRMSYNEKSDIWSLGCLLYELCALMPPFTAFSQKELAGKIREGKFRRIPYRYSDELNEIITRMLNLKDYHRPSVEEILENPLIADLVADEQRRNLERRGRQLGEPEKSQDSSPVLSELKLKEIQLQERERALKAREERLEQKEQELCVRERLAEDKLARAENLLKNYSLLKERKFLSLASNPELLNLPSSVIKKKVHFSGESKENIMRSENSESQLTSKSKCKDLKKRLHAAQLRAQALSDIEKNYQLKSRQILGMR
Conditions: at 0.1 µM.

Test [5] addresses T3, Serine/threonine-protein kinase Nek2 (Homo sapiens). Conditions: at 1 µM.
For test [6], the target named is Serine/threonine-protein kinase Nek6 (Homo sapiens) (UniProt Q9HC98). Conditions: at 0.1 µM.
For test [7] the target is unchanged. As to conditions: at 1 µM.
The target in test [8] is Serine/threonine-protein kinase Nek7 (Homo sapiens) (UniProt Q8TDX7). Conditions: at 0.1 µM.
Test [9] has the same target. Conditions: at 1 µM.
Test [10] addresses T4, Serine/threonine-protein kinase Nek9 (Homo sapiens) (UniProt Q8TD19).
T4 sequence (whole entry): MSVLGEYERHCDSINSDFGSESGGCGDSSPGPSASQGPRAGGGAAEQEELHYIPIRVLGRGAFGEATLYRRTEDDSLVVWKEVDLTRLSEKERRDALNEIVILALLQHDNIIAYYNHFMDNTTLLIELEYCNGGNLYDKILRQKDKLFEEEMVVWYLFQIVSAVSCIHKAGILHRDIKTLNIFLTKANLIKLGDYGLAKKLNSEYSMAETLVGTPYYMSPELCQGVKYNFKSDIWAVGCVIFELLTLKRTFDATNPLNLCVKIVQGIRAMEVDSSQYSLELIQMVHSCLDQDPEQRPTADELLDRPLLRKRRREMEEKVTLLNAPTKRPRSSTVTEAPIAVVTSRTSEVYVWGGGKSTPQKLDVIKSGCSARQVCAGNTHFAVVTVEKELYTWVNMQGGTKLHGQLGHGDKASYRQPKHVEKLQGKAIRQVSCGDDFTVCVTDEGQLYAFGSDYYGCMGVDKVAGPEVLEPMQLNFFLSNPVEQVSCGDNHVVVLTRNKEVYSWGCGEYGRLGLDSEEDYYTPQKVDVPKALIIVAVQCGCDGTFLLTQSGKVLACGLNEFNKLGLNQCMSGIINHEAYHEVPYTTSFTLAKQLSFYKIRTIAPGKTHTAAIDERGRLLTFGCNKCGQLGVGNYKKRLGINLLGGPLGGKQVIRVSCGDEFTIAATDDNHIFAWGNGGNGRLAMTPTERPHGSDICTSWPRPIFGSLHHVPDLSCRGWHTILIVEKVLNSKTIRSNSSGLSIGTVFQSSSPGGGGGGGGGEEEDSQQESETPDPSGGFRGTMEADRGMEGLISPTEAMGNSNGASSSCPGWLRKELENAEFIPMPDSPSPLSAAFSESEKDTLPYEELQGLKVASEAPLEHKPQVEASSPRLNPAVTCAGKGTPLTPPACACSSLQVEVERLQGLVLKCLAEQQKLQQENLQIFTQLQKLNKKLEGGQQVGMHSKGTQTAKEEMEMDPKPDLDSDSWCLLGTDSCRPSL
Conditions: at 0.1 µM.

The target of test [11] is T4, Serine/threonine-protein kinase Nek9 (Homo sapiens). Conditions: at 1 µM.
For test [12], the target named is Serine/threonine-protein kinase PLK1 (Homo sapiens) (UniProt P53350). As to conditions: at 0.1 µM.
Test [13] shares this target. Conditions: at 1 µM.
Test [14] concerns the target T5, Dual specificity protein kinase TTK (Homo sapiens) (UniProt P33981).
T5 sequence (whole entry): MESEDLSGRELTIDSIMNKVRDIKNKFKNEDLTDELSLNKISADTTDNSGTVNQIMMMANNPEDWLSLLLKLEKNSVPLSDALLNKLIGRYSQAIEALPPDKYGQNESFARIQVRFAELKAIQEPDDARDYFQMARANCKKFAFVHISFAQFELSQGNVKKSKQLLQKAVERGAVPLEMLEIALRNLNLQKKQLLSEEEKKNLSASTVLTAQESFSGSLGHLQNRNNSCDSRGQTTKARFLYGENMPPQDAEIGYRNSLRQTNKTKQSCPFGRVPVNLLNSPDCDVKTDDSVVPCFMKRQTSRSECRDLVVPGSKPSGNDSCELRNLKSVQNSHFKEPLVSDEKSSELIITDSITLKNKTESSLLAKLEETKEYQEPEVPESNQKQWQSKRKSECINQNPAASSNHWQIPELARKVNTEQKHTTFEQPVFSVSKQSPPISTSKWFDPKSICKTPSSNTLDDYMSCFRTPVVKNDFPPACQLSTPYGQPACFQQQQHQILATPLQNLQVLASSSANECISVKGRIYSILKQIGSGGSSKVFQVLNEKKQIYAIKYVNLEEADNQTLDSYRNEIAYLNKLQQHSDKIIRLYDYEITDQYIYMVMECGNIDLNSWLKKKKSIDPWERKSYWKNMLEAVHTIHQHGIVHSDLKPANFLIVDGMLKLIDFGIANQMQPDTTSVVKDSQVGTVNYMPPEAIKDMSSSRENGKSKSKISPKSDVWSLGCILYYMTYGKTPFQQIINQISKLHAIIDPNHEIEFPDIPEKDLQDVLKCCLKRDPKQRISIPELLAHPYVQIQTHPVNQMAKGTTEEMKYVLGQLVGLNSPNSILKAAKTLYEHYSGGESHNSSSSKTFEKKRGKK
As to conditions: at 0.1 µM.

In test [15] the test system is T6, Receptor-type tyrosine-protein kinase FLT3 (Homo sapiens), P36888 [D835Y].
T6 sequence (whole entry): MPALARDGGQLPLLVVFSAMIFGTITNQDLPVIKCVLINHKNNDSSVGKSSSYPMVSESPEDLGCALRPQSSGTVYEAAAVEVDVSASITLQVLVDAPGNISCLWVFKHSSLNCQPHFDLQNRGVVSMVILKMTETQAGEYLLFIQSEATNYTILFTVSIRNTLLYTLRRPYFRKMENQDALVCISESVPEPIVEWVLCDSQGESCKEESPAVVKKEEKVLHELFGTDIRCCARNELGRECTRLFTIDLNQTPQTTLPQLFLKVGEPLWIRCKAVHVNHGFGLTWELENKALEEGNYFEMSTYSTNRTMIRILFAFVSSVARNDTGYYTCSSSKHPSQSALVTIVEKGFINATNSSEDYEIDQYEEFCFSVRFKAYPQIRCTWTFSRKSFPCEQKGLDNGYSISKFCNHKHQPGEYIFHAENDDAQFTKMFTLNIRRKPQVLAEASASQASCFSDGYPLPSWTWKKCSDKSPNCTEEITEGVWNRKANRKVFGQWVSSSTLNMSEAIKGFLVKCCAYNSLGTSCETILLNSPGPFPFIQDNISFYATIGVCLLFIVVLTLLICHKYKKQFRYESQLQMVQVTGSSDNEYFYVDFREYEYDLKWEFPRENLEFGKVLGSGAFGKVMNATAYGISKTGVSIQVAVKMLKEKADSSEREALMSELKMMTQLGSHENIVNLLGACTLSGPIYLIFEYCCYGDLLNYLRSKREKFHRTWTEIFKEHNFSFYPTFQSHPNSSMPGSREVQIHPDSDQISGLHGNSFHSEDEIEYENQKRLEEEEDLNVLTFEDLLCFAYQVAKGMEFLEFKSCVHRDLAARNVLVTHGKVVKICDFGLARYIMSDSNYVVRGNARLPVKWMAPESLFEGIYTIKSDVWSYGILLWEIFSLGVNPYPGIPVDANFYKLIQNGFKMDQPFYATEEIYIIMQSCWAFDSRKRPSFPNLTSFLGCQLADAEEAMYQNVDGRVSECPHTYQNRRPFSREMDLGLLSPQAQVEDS
As to conditions: at 1 µM.

The target in test [16] is Vascular endothelial growth factor receptor 3 (Homo sapiens) (UniProt P35916). As to conditions: at 0.1 µM.
Test [17] has the same target. Conditions: at 1 µM.
For test [18], the target named is Macrophage colony-stimulating factor 1 receptor (Homo sapiens) (UniProt P07333). As to conditions: at 0.1 µM.
The target is the same in test [19]. Conditions: at 1 µM.
Test [20] deals with Tyrosine-protein kinase Fyn (Homo sapiens) (UniProt P06241). As to conditions: at 0.1 µM.
Tyrosine-protein kinase Fyn (Homo sapiens), sequence (P06241 2-537 limits assumed): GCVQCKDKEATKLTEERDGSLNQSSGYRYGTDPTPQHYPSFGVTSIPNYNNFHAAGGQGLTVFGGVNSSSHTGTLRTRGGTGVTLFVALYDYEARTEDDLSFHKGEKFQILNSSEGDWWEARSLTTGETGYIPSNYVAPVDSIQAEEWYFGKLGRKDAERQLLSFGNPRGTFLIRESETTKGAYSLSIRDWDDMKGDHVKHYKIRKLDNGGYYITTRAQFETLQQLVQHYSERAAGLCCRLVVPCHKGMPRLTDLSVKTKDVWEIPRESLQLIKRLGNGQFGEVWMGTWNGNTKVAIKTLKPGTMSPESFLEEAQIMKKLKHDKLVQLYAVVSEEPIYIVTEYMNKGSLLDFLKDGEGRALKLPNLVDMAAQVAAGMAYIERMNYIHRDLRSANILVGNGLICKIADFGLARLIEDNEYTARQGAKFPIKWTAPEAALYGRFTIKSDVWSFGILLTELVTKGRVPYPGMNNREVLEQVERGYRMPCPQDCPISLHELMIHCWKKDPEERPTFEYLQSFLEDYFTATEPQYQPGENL

Macrophage colony-stimulating factor 1 receptor (Homo sapiens), sequence (P07333 whole entry): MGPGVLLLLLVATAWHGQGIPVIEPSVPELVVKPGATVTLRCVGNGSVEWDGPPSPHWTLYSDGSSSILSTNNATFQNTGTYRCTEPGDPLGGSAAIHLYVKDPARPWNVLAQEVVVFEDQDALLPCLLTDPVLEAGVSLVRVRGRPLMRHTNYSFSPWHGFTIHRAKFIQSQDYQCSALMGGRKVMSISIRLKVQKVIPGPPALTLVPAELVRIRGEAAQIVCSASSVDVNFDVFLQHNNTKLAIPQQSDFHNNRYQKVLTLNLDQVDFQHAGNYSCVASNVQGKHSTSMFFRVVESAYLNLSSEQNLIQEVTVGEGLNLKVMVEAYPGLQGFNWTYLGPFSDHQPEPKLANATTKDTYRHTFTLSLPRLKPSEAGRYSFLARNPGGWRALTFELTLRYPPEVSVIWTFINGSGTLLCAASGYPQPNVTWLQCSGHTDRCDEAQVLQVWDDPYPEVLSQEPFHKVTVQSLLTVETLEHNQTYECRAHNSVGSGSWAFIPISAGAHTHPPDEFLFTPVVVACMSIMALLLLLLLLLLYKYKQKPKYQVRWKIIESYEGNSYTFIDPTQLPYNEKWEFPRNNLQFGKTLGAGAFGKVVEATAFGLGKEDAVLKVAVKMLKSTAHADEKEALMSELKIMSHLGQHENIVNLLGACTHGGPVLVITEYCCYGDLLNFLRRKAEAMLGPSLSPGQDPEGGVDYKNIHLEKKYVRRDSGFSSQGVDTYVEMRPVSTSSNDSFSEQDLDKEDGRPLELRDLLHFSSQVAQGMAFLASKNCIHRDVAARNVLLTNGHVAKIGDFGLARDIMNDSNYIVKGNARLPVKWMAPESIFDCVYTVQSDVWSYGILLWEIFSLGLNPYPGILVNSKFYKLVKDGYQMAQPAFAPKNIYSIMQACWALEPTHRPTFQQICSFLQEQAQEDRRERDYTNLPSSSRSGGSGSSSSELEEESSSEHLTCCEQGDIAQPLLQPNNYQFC
Serine/threonine-protein kinase PLK1 (Homo sapiens), sequence (P53350 whole entry): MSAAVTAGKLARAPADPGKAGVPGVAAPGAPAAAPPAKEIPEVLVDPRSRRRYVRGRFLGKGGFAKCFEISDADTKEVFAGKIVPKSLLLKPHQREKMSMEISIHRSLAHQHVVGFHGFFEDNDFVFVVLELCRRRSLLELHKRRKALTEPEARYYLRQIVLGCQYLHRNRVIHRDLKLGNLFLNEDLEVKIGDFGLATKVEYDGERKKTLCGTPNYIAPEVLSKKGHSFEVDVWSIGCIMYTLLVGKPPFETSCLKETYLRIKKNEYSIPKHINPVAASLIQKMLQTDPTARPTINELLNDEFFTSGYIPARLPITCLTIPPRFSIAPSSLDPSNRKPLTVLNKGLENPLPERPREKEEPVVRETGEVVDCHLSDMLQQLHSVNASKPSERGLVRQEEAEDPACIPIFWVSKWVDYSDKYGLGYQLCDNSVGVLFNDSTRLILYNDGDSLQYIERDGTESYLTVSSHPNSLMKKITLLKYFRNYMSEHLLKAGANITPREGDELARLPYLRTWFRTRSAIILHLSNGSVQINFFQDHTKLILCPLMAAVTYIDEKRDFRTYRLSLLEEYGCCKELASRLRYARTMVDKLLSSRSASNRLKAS
Vascular endothelial growth factor receptor 3 (Homo sapiens), sequence (P35916 whole entry): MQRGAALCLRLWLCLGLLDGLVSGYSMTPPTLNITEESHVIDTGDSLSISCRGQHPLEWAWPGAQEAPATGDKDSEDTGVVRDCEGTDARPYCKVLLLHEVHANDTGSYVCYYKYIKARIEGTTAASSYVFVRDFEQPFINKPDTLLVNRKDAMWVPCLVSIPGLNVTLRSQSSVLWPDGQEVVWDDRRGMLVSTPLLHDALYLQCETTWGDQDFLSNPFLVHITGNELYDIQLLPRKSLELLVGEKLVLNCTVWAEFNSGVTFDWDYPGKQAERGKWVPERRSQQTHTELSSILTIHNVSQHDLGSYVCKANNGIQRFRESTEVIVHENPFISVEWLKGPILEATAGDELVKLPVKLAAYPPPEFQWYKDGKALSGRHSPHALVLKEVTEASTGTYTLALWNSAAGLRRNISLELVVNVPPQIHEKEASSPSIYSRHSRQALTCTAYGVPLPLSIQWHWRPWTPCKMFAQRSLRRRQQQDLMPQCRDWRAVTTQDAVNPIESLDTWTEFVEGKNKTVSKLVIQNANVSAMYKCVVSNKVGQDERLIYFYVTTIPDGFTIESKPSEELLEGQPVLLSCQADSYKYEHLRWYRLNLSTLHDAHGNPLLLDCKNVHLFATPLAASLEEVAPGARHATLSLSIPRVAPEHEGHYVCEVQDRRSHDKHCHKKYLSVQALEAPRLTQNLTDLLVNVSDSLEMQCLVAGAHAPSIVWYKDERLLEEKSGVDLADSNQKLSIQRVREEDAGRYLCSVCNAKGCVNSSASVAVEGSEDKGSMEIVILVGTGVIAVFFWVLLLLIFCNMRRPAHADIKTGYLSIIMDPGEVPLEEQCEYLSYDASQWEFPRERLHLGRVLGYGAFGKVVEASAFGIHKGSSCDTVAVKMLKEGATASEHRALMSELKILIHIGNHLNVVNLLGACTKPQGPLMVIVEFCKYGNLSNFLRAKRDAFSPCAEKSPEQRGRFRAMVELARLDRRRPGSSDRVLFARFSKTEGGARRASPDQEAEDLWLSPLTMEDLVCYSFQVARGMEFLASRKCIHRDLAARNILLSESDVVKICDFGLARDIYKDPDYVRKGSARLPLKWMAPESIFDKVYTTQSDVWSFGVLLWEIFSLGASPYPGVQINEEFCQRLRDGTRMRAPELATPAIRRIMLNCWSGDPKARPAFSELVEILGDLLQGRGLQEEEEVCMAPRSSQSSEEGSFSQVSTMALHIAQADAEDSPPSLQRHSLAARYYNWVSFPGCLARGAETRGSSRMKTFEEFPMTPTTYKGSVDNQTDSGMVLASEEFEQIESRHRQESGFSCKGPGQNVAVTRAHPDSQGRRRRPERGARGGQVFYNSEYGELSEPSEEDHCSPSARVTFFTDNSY
Serine/threonine-protein kinase Nek7 (Homo sapiens), sequence (Q8TDX7 whole entry, looked up): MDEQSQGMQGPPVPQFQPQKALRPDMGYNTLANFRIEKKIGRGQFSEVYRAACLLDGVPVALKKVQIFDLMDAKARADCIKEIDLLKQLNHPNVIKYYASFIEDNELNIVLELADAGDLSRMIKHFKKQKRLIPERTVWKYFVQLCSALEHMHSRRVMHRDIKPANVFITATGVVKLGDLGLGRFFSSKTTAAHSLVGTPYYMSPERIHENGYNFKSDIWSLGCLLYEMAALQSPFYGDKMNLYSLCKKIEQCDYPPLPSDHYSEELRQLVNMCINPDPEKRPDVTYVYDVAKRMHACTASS
Serine/threonine-protein kinase Nek6 (Homo sapiens), sequence (Q9HC98 whole entry): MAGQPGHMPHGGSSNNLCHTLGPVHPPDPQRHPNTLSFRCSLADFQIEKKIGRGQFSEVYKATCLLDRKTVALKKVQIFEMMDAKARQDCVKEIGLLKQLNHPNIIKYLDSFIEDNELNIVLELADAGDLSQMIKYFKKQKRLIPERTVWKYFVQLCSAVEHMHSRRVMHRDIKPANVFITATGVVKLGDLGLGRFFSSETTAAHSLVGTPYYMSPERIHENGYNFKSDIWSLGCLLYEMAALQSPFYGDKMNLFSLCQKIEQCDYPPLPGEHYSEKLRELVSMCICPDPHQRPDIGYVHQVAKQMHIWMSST

The term inhibition denotes the drop in the measured response relative to a control, in per cent. Turning to `COc1cc(Nc2nccc(-c3cnn4ncccc34)n2)cc(OC)c1`, the inhibition in test [1] was 28.2%; in test [2], 2.05%; in test [3], 19.3%; in [4], 2.03%; in [5], 12%; in [6], -0.86%. Besides, the inhibition in test [7] was 2.06%; in [8] it was 2.07%; in test [9], 3.54%; in test [10], 17.3%; in test [11], 69.9%; in [12], 6.63%. Further, the inhibition in test [13] came to 36.9%; in test [14], 7.15%; in [15], 77.3%; in test [16] it was 10.4%; in test [17], 45.4%; in test [18], 68.2%. For the same molecule, the inhibition in test [19] stood at 94.2%; in test [20], 7.87%.

Regarding `Nc1ccc(C#Cc2cncnc2Nc2ccc(OCc3cccc(F)c3)c(Cl)c2)cc1`, the inhibition is 4.07% in test [1]; 3.38% in test [2]; 2.7% in test [3]; 3.5% in test [4]; 3.39% in test [5]; 2.73% in test [6]. The inhibition turned out to be 0.63% in test [7]; 1.31% in [8]; 1.32% in [9]; 3.62% in [10]; 6.07% in test [11]; 0.94% in [12]. Also, the inhibition in [13] was -0.53%; in test [14], 4.2%; in [15] it was -6.67%; in test [16], 1.01%; in test [17], 1.86%; in test [18], 0.06%. Moreover, the inhibition stood at 3.9% in test [19] and 1.67% in test [20].
